# Screening results from PubChem BioAssay.
# USP30 block: human USP30 deubiquitinase inhibition; Q70CQ3; purified USP30, Ub-rhodamine cleavage fluorescence; inhibition, % at 25 µM; actives 5.3% (n = 47,000); AID 1645860
# OTUD3 block: blocks human OTUD3 ubiquitin-rhodamine cleavage | purified OTUD3, Ub-rhodamine fluorescence, 2 h | inhibition, % at 25 µM | Q5T2D3 | AID 1645858 | actives 0.7% (n = 47,000)
# USP28 block: inhibitors of human USP28 deubiquitinase; AID 1645857; actives 3% (n = 47,000); inhibition, % at 25 µM; purified USP28, Ub-rhodamine cleavage fluorescence, 30 min
# USP17 block: blocks human USP17 ubiquitin-rhodamine cleavage; purified USP17, Ub-rhodamine cleavage fluorescence, 3 h; A8MUK1; inhibition, % at 50 µM; actives 6.5% (n = 47,000)
# * marks the source's active call; other numbers are inactive results; . = no result given. Shown are actives, neighbours in structure and some others; about 11% of the full set was active somewhere. Cut-off read from the data, not from the text of the source: active = inhibition above about 30%; inactive = the rest.
SMILES,USP30 block,OTUD3 block,USP28 block,USP17 block
CN(C)S(=O)(=O)Oc1ccc(C(=O)Nc2ccc(F)cc2)cc1,41*,13,32*,40*
COc1cc2nc(SCC(=O)c3ccc(F)cc3)n3nc(C)nc3c2cc1OC,-44,-17,-16,-12
CCOc1ccc(NC(=O)Cn2c(=O)n(Cc3ccncc3)c(=O)c3ncccc32)cc1,12,7,22,20
CC(C(=O)Nc1ccccc1)n1cnc2nc(N3CCCCC3)ncc2c1=O (stereo not drawn),-125,9,-22,69*
Cc1ccc(NC(=O)c2noc3c2CCc2sccc2-3)nc1,-37,-11,-5,32*
Cc1cc(C2CCCN2C(=O)c2c(-c3c(F)cccc3Cl)noc2C)on1 (stereo not drawn),4,1,-4,2
COC(=O)CC1CC23OC2(C(=O)c2c(O)cccc2C3=O)C(C)O1 (stereo not drawn),-78,11,25,65*
Cc1ccc(OCC2SCCN2C(=O)c2ccc(F)cc2)c([N+](=O)[O-])c1 (stereo not drawn),28,15,15,-15
CCc1cnc(N2CCC3(CCCC(=O)N3)CC2)nc1,12,14,4,-4
O=C(Cc1ccccc1)Nc1nc(-c2cccc3ccccc23)cs1,26,17,10,24
COc1ccc(OCC(=O)Nc2nc(-c3ccc(OC)c(OC)c3)ns2)cc1,-32,-22,-12,-14
COc1ccc(NC(=O)C2CC(=O)Nc3cc(-c4ccccc4)nn32)cc1 (stereo not drawn),27,11,26,56*
Cc1nc(CN2CCC3(CCCN(CC(C)O)C3)CC2)cs1 (stereo not drawn),-4,-10,-8,.
O=C(CNS(=O)(=O)c1ccc(F)cc1)N1CCCC(c2nnc3ccccn23)C1 (stereo not drawn),16,-5,51*,8
COc1ccc(NC(=O)Cn2c(=O)n(CCCC(=O)NCCc3ccc(OC)c(OC)c3)c(=O)c3ccccc32)cc1Cl,13,14,0,28
O=C(NC1CC1)c1ccc2c(=O)n3c(nc2c1)CCCC3,.,6,.,0
COc1ccc(NC(=O)COc2cc(CSc3ccccc3)ncc2OC)cc1,43*,8,17,61*
O=C(COc1ccc(Cl)cc1)Nc1onc2c1CCCC2,56*,0,-1,50*
CCC(=O)N1CCc2cc(C(=O)Nc3ccccc3OC)ccc21,17,8,43*,8
Cc1ccc(NC(=O)Cn2c(Nc3ccc(F)cc3)nc(C)cc2=O)cc1,67*,18,10,78*
CC1CCCN(CCCNC(=O)c2ccc(N3CCc4ccccc43)s2)C1 (stereo not drawn),24,10,58*,3
COc1ccc(CCn2cnc3c4ccccc4n(C)c3c2=O)cc1OC,10,4,67*,3
COc1ccc(-c2nsc(NC(=O)Cc3cccc4ccccc34)n2)cc1OC,-57,-7,33*,0
COc1ccc(CNC(=O)CC[C@H]2CNC(=O)[C@@H]3[C@@H](CCN3CC3CC3)N2C)cc1,11,13,2,-35
Cc1cc(-c2ccnc3c(C#N)cnn23)c(C)s1,-5,-9,4,67*
SMILES,USP30 block,OTUD3 block,USP28 block,USP17 block
COc1ccc(C)cc1NC(=O)NCCc1cn(C)c2ncccc12,5,-2,16,2
CC/C=C\C/C=C\C/C=C\CCCCCCCC(=O)O,53*,73*,74*,88*
O=C1CN(C(=O)/C=C/c2ccc(F)cc2)CCN1,13,10,7,6
CCC(C)NC(=O)c1cc2occc2c(Nc2ccc(F)cc2)n1 (stereo not drawn),-29,-4,1,8
COc1ccc(-c2noc(-c3ccc(N4CCC5(CC4)OCCO5)nn3)n2)cc1,-66,-1,-3,45*
CCN1CC[C@@]2(C(=O)N3CCCC3)CCN(C(=O)Cc3ccc(OC)cc3)CC[C@@H]12,1,0,-6,-19
CC(=O)c1ccc(NC(=O)C2CCN(c3cncnc3N3CCCC3)CC2)cc1,-12,-8,89*,-14
CN1CCN(c2ccc(-c3nc(-c4ccc(F)cc4)no3)nn2)CC1,11,9,1,6
CC1CCCN(S(=O)(=O)c2ccc(-n3cnc(C(=O)NC4CC4)c3)nc2)C1 (stereo not drawn),32*,28,7,45*
Cc1[nH]c(C)c(S(=O)(=O)N2CCN(C(C)C)CC2)c1-c1nnc(C2CCC2)o1,13,6,2,0
